Values joined by “and” are separate entries in the source; they are usually repeats but may differ in a detail not shown here. Identical values can stand only once. Results filed as inconclusive are left out. Active and inactive are the calls of the source. Unless noted, the call rests on the fitted dose curve; in most records, active means well fitted curve in the direction sought with a large enough effect; inconclusive means small, poorly fitted or top-dose-only effect, or another doubt; inactive means no such curve, though single readings can be large; an effect the other way counts as inactive or inconclusive.
Assays:
[1] = High-throughput drug toxicity screening in the BPDCN cell line Cal-1 (AID 1224825; call rule not given here); conditions: Cal-1 BPDCN cell viability, qHTS; at 45.8 µM (top of the series) unless noted
Outline: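 Viability of the BPDCN line Cal-1 is measured as ATP-based luminescence (CellTiter-Glo) following 48 h incubation with compounds. Percent activity uses DMSO-treated wells as 100% and 9.2 uM bortezomib as 0%.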

[2] = qHTS assay for measurement of the activity of small molecule inhibitors on Zika virus induced Caspase-3 activity in human iPSC derived neural progenitor cells (hNPCs) (AID 1224857); further: nearly all actives have a fitted effect of over 65% in size; further: potency means the concentration at half of the fitted maximal effect
Outline: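 Values are percent inhibition of virus-induced caspase-3/7 signal, scaled between uninfected cells and ZIKV-infected cells. Infection used 2 FFU/cell for 6 h after 1 h compound exposure.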

[3] = qHTS assay for measurement of the activity of small molecule inhibitors on Zika virus induced Caspase-3 activity in human astrocytoma cells (AID 1224859)
Outline: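 Compound added 1 h pre-infection; ZIKV 2 FFU/cell on SNB-19 cells, 6 h, 37 C/5% CO2. Caspase-Glo 3/7 luminescence; values as % inhibition of ZIKV-induced caspase activity.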

[4] = qHTS Screen of the MIPE 4.0 Collection Against Ewings Sarcoma (RDES) (AID 1259252); further: nearly all actives have a fitted effect of over 35% in size; further: potency means the concentration at half of the fitted maximal effect
Outline: (§1)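 Compound titrations go onto adherent log-phase cells 4 h after seeding, incubate 48 h at 37C, then CellTiter-Glo luminescence reports viability relative to DMSO and cell-free controls.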

[5] = qHTS Screen of the MIPE 4.0 Collection Against Ewings Sarcoma (EW8) (AID 1259255); further: nearly all actives have a fitted effect of over 35% in size; further: potency means the concentration at half of the fitted maximal effect
Outline: as §1

[6] = Identifying Small Molecule Inhibitors of Pancreatic Cancer Stem Cells (SN12C, Adherent) (AID 1259358);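 further: cell survival measured after 48 h of compound exposure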; further: potency means the concentration at half of the fitted maximal effect
Outline: (§2)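 Viability is scored by CellTiter-Glo luminescence 48 h after dosing, expressed as percent activity against vehicle and no-cell references. Spheroid formats rely on cells cultured 14 days in stem cell media beforehand.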

[7] = Identifying Small Molecule Inhibitors of Pancreatic Cancer Stem Cells (SN12C, Spheroid) (AID 1259360); conditions: Potency: SN12C spheroid viability; further: potency means the concentration at half of the fitted maximal effect
Outline: (§3)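 Spheroids grown 14 days in stem cell media on hydrogel-coated nonadherent plates; 2D lines seeded directly. Compounds added after 4 h attachment, 48 h at 37C, 5% CO2; CellTiter-Glo luminescence normalized to DMSO (no inhibition) and no-cell wells (full inhibition).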

[8] = Identifying Small Molecule Inhibitors of Pancreatic Cancer Stem Cells (A278, Adherent) (AID 1259361); further: nearly all actives have a fitted effect of over 35% in size
Outline: as §2

[9] = P-glycoprotein substrates identified in KB-8-5-11 adenocarcinoma cell line, qHTS therapeutic library screen (AID 1346987); further: nearly all actives have a fitted effect of over 65% in size; further: potency means the concentration at half of the fitted maximal effect
Outline: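 Luminescence from CellTiter-Glo, read 5 min after addition, quantified survival of KB-8-5-11 (P-gp-overexpressing) cells exposed to compounds for 72 h. AC50 was derived from concentration-response curves.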

[10] = High-throughput drug toxicity screening in the BPDCN cell line Gen2.2 (AID 1224824; call rule not given here;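 further: cells exposed to compounds for 48 h before reading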); conditions: Gen2.2 BPDCN cells; at 45.8 µM (top of the series) unless noted
Outline: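 CellTiter-Glo luminescence read after 48 h compound exposure at 37 C defines viability; percent activity set with DMSO as 100% and bortezomib (9.2 uM final) as 0%. 500 exponentially growing cells per well, RPMI plus 10% FBS.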

[11] = qHTS Screen of the MIPE 4.0 Collection Against Ewings Sarcoma (TC32) (AID 1259256); further: nearly all actives have a fitted effect of over 45% in size; further: potency means the concentration at half of the fitted maximal effect
Outline: as §1

[12] = Identifying Small Molecule Inhibitors of Pancreatic Cancer Stem Cells (Panc1, Adherent) (AID 1259362); conditions: Potency: viability;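 further: compound exposure lasted 48 h before the viability read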
Outline: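 Endpoint: ATP-based luminescence, 48 h drug exposure. Bortezomib at 9.2 uM final as full-kill control; DMSO vehicle as negative control; activity normalized between vehicle and cell-free wells.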

[13] = Identifying Small Molecule Inhibitors of Pancreatic Cancer Stem Cells (A2780, Spheroid) (AID 1259357); conditions: Potency: A2780 spheroid viability; further: potency means the concentration at half of the fitted maximal effect;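 further: spheroids pre-formed over 14 days in stem cell medium on hydrogel; compound exposure lasted 48 h before the ATP luminescence read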
Outline: as §3

[14] = qHTS assay to identify small molecule inhibitors of chordoma cells - UCH-1 (AID 1259355); further: nearly all actives have a fitted effect of over 55% in size
Outline: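 A 48hr growth-inhibition format: each drug tested at 15 concentrations together with added auranofin, camptothecin, doxorubicin, rubitecan and topotecan, with cell viability quantified as CellTiter-Glo luminescence.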

[15] = qHTS assay to identify small molecule inhibitors of chordoma cells - UCH-2 (AID 1259356)
[16] = qHTS Screen of the MIPE 4.0 Collection Against Ewings Sarcoma (TC71) (AID 1259253); further: nearly all actives have a fitted effect of over 40% in size; further: potency means the concentration at half of the fitted maximal effect
Outline: as §1

[17] = Identifying Small Molecule Inhibitors of Pancreatic Cancer Stem Cells (Panc1, Spheroid) (AID 1259359);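 further: potency means the concentration at half of the fitted maximal effect; compound exposure lasted 48 h before reading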
Outline: as §2

[18] = Natriuretic polypeptide receptor (hNpr1) antagonism - Pilot counterscreen GloSensor control cell line (AID 1347045; calls by dose curve)
Outline: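 Cells were first seeded and incubated overnight at 37C, then loaded with 2% GloSensor substrate for 2 h. Compounds were added for 30 min at room temperature, followed by a baseline read, 50 uM SNP and a final read after 20 min.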

[19] = P-glycoprotein substrates identified in KB-3-1 adenocarcinoma cell line, qHTS therapeutic library screen (AID 1346986); further: nearly all actives have a fitted effect of over 60% in size;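 further: potency means the concentration at half of the fitted maximal effect; potency is for cytotoxicity meaning loss of cell viability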
Outline: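 72 h cell-killing screen, 500 cells/well, CellTiter-Glo luminescence. Paired lines KB-3-1/KB-8-5-11; P-gp dependence checked by tariquidar co-treatment and HEK-293 MDR-19 versus empty-vector cells.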

Cc1cnc(Nc2ccc(OCCN3CCCC3)cc2)nc1Nc1cccc(S(=O)(=O)NC(C)(C)C)c1
72.4%: viability (% of control) [1]
inactive: Potency [2] | Potency [3] | Potency [4] | Potency [5] | Potency [6] | Potency [7] | IC50 (viability decrease) [8] | Potency [9]

CCOc1cc(C(=O)Nc2ccc(Cl)c(-c3nc4ccccc4[nH]3)c2)cc(OCC)c1OCC
0.788%: cell viability, % of control (lower = more cytotoxic) [10]
inactive: Potency [2] | Potency [3] | Potency [6] | Potency [7] | IC50 (viability decrease) [8] | Potency [12]
active: Potency [4] 14.8 µM | Potency [11] 20.9 µM

CN(C)c1ccc(Nc2nc(N)n(C(=O)c3c(F)cccc3F)n2)cc1
14.1%: viability (% of control) [1]
active: Potency [4] 5.9 µM | Potency [5] 0.132 µM | Potency [13] 18.7 µM | IC50 (viability decrease) [8] 16.6 µM
inactive: Potency [3]

CCCc1nc2c(C)cc(-c3nc4ccccc4n3C)cc2n1Cc1ccc(-c2ccccc2C(=O)O)cc1
inactive: Potency [2] | Potency [3] | Potency [14] | outcome [15] | Potency [13] | Potency [6] | Potency [7] | IC50 (viability decrease) [8] | Potency [12] | Potency [9]
126%: cell viability, % of control (lower = more cytotoxic) [10]

CC(C)(C)OC(=O)CN(Cc1ccc(Cl)cc1)Cc1ccc([N+](=O)[O-])s1
inactive: Potency [3] | Potency [4] | Potency [7]
active: Potency [2] 10.5 µM | Potency [16] 2.35 µM | Potency [6] 4.69 µM | Potency [17] 7.43 µM
30.5%: viability (% of control) [1]

OCCn1cc(-c2cnc3nnn(Cc4ccc5ncccc5c4)c3n2)cn1
inactive: Potency [2] | Potency [3] | Potency [4] | Potency [16] | Potency [5] | Potency [11] | Potency [6] | Potency [9]

Cc1ccc(N(CC2=NCCN2)c2cccc(O)c2)cc1
22.6%: viability (% of control) [1]
active: Potency [16] 14.8 µM | Potency [11] 16.6 µM
inactive: Potency [2] | Potency [3] | Potency [4] | Potency [5] | Potency [14] | outcome [15] | Potency [9]

CCCC(CCC)C(=O)O
100%: viability (% of control) [1]
inactive: Potency [2] | Potency [3] | Potency [4] | Potency [16] | Potency [5] | Potency [11] | Potency [14] | outcome [15] | Potency [9] | outcome [18]

COc1ccc(CCN2CCN(CCCc3ccccc3)CC2)cc1OC
inactive: Potency [2] | Potency [3] | Potency [4] | Potency [11] | Potency [12] | Potency [9]
active: Potency [7] 13.2 µM
64.5%: viability (% of control) [1]

C[C@@H]1CN(Cc2ccc(F)cc2)[C@@H](C)CN1C(=O)c1cc2c(C(=O)C(=O)N(C)C)cn(C)c2cc1Cl
160%: cell viability, % of control (lower = more cytotoxic) [10]
inactive: Potency [2] | Potency [3] | Potency [9]
active: Potency [5] 23.5 µM | Potency [7] 16.6 µM | IC50 (viability decrease) [8] 20.9 µM

CNC(=O)c1ccc(C)c(-n2c(C)cc(OCc3ccc(F)cc3F)c(Br)c2=O)c1
inactive: Potency [2] | Potency [3] | Potency [9]
active: Potency [7] 4.69 µM
94.3%: viability (% of control) [1]

CNC(=O)c1ccccc1Sc1ccc2c(/C=C/c3ccccn3)n[nH]c2c1
active: Potency [9] 18.4 µM and 7.31 µM

CCCc1nn(C)c2c(=O)[nH]c(-c3cc(S(=O)(=O)N4CCN(C)CC4)ccc3OCC)nc12
91.7%: cell viability, % of control (lower = more cytotoxic) [10]
inactive: Potency [2] | Potency [3] | outcome [15] | Potency [6] | Potency [7] | IC50 (viability decrease) [8] | Potency [19]
active: Potency [4] 14.8 µM | Potency [11] 5.26 µM | Potency [9] 13.2 µM

CO[C@@H]1[C@H](N(C)C(=O)c2ccccc2)C[C@H]2O[C@]1(C)n1c3ccccc3c3c4c(c5c6ccccc6n2c5c31)C(=O)NC4
active: Potency [19] 1.3 µM | Potency [9] 1.48 µM and 1.3 µM

c1ccc([C@H]2CN3CCSC3=N2)cc1
inactive: Potency [2] | Potency [3] | Potency [4] | Potency [16] | Potency [5] | Potency [11] | Potency [14] | outcome [15] | Potency [9] | outcome [18]
116%: viability (% of control) [1]

Cc1cc2c(C(C)C)c(O)c(O)c(C=O)c2c(O)c1-c1c(C)cc2c(C(C)C)c(O)c(O)c(C=O)c2c1O
6.4%: viability (% of control) [1]
inactive: Potency [2] | Potency [3] | Potency [14] | outcome [15]
active: Potency [4] 10.5 µM | Potency [16] 13.2 µM | Potency [5] 11.8 µM | Potency [11] 18.7 µM | IC50 (viability decrease) [8] 26.4 µM | Potency [9] 11.8 µM

Reference: PubChem BioAssay (NCATS)
